# Laboratory results taken from PubChem BioAssay (EPA / NIEHS).
# Records with an inconclusive call do not appear. The source made the active and inactive calls. Rule for the calls, unless noted: active = hit-call score of the fitted dose curve at least 0.9, where 1 is the maximum; inactive = score below 0.9.
# Columns and labels:
# [1] = molecular target: Oxysterols receptor LXR-beta (Homo sapiens) (UniProt P55055); test: ATG_LXRb_TRANS: Attagene TRANS-FACTORIAL HepG2 Assay for human Liver X Receptor beta (LXRb) (AID 2282981; active = hit-call score of the fitted dose curve at least 0.9, where 1 is the maximum); conditions: HepG2 Attagene TRANS GAL4-LXRb reporter, mRNA
# Sequence of Oxysterols receptor LXR-beta (Homo sapiens) (P55055 whole entry, looked up, the tested form may be a part): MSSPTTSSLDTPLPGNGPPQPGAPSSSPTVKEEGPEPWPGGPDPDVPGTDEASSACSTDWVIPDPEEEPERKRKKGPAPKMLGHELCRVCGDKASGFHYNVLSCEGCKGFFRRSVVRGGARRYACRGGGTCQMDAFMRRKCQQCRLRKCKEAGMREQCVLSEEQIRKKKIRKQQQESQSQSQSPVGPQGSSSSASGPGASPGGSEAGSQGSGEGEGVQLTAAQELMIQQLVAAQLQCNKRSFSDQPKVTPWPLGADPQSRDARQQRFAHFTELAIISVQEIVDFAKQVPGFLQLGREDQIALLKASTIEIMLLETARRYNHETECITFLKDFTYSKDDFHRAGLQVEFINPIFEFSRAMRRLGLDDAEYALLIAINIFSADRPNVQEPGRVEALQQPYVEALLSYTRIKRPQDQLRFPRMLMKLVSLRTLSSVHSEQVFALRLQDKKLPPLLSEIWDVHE
# How it was run: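 After 24 h chemical treatment of transfected HepG2 cells carrying exogenous NR-Gal4 chimeras, reporter mRNA was quantified by fluorescent RT-PCR and capillary electrophoresis; activity taken as increase over DMSO controls.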
# [2] = molecular target: Hepatocyte nuclear factor 4-alpha (Homo sapiens) (UniProt P41235); test: ATG_HNF4a_TRANS: Attagene TRANS-FACTORIAL HepG2 Assay for human Hepatocyte Nuclear Factor 4 alpha (HNF4a) (AID 2282982; active = hit-call score of the fitted dose curve at least 0.9, where 1 is the maximum); conditions: HepG2 HNF4a transactivation reporter, mRNA readout
# Sequence of Hepatocyte nuclear factor 4-alpha (Homo sapiens) (P41235 whole entry, looked up, the tested form may be a part): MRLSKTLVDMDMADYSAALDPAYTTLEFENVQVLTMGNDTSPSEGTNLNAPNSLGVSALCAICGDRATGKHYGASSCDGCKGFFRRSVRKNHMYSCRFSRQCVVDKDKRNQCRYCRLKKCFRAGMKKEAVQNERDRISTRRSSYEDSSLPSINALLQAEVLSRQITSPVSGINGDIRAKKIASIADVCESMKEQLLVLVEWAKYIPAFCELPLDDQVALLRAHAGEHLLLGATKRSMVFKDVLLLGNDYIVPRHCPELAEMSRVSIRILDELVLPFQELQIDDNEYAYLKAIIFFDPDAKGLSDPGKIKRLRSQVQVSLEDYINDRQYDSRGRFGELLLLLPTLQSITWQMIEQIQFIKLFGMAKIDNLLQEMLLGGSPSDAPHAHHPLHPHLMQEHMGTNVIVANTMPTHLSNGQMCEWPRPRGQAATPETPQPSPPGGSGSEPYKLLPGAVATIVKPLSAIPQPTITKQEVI
# How it was run: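 Activity of an exogenous HNF4a–Gal4 fusion scored as induced GAL4-UAS reporter transcripts after 24 h chemical exposure of transfected human HepG2 cells. Read-out via RT-PCR with 6-FAM labelling and capillary electrophoresis; rise over DMSO baseline.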
# [3] = ATG_M_06_TRANS: Attagene TRANS-FACTORIAL HepG2 Assay for M06 Transcription Factor (Internal Marker) (AID 2282983; active = hit-call score of the fitted dose curve at least 0.9, where 1 is the maximum;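 note: reporter transcript level by RT-PCR then capillary electrophoresis fluorescence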); conditions: HepG2 Attagene TRANS M06 internal marker reporter
# How it was run: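 Multi-reporter-transfected HepG2, 24 h treatment; reporter transcripts quantified via RT-PCR, primer-extension labelling and CE. DMSO-normalized gain-of-signal fit.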
# [4] = ATG_M_32_TRANS: Attagene TRANS-FACTORIAL HepG2 Assay for M32 Transcription Factor (Internal Marker) (AID 2282984; active = hit-call score of the fitted dose curve at least 0.9, where 1 is the maximum;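 note: transcript level of a background control reporter unit measured by RT-PCR and capillary electrophoresis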); conditions: HepG2 Attagene TRANS M32 internal marker reporter
# How it was run: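 Internal background reporter in transfected HepG2: after 24 h chemical exposure, RNA reverse-transcribed, reporter cDNA amplified, fluorescently labelled and HpaI-cut, then sized by capillary electrophoresis. Gain of signal fitted against DMSO control.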
# [5] = molecular target: Transcriptional activator Myb (Homo sapiens) (UniProt P10242); test: ATG_Myb_CIS: Attagene CIS-FACTORIAL HepG2 Assay for human Myeloblastosis (Myb) Proto-Oncogene Transcription Factor (AID 2282986); conditions: HepG2 Attagene CIS-FACTORIAL Myb reporter transcription; actives raise or lower the signal
# Sequence of Transcriptional activator Myb (Homo sapiens) (P10242 whole entry, looked up): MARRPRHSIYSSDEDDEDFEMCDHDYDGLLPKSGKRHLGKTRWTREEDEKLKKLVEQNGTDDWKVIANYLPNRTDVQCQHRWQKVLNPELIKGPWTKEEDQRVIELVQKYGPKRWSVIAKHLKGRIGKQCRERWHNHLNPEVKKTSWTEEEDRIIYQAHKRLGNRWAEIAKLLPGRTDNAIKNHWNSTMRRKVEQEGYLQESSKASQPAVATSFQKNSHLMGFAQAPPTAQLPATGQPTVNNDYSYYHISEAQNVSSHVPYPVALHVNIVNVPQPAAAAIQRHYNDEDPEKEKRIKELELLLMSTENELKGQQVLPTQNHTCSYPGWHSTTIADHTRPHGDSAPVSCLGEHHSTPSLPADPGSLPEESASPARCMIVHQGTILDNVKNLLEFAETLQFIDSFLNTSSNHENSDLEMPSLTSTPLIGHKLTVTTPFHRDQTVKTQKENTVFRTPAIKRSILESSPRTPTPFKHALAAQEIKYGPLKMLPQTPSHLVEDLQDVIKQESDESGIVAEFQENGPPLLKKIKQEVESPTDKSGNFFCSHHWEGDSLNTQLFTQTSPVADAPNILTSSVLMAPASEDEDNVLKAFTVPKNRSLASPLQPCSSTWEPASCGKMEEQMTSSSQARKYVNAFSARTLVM
# How it was run: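 Endogenous transcription factor activity at a Myb-responsive cis element is reported in human liver HepG2 cells after 24 h chemical treatment. Reporter mRNA is detected by RT-PCR and capillary electrophoresis fluorescence, with DMSO as baseline.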
# [6] = molecular target: Nuclear respiratory factor 1 (Homo sapiens) (UniProt Q16656); test: ATG_NRF1_CIS: Attagene CIS-FACTORIAL HepG2 Assay for human Nuclear Respiratory Factor 1 (NRF1) Orphan Gene (AID 2282987); conditions: HepG2 NRF1 cis-element reporter, Attagene multiplex; actives raise or lower the signal
# Sequence of Nuclear respiratory factor 1 (Homo sapiens) (Q16656 whole entry, looked up): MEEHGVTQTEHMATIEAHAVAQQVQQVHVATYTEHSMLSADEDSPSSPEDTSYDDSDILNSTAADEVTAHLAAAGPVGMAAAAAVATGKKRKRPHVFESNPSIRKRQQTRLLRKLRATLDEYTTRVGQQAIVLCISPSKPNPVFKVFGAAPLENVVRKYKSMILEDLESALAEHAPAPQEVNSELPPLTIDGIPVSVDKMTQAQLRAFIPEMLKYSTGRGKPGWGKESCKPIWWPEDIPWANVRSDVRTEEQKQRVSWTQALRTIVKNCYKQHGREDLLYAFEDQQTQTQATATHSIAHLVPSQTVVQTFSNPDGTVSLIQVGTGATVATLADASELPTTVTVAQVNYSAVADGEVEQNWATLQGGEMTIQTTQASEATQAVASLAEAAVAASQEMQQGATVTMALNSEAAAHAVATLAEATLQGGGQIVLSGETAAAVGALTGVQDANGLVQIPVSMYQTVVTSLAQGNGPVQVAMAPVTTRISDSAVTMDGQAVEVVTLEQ
# How it was run: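 Human hepatoma HepG2 cells carrying transfected promoter-regulated reporter units were incubated with test chemicals for 24 h. Reporter transcripts were measured by RT-PCR plus capillary electrophoresis, and endpoints derived by bidirectional fitting with DMSO as baseline.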
# [7] = ATG_NFI_CIS: Attagene CIS-FACTORIAL HepG2 Assay for human Nuclear Factor I (NFI) (AID 2282989); conditions: HepG2 cis-regulatory reporter, NFI response element transcription; actives raise or lower the signal
# How it was run: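 After transient transfection of HepG2 with cis-promoter reporter constructs and 24 h dosing, RNA is reverse-transcribed, amplified, 6-FAM end-labelled and HpaI-digested before capillary analysis. Bidirectional curve fitting against DMSO.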
# [8] = molecular target: Myc proto-oncogene protein (Homo sapiens) (UniProt P01106); test: ATG_Myc_CIS: Attagene CIS-FACTORIAL HepG2 Assay for human Myelocytomatosis (Myc) Proto-Oncogene Transcription Factor (AID 2282990); conditions: HepG2, Attagene cis-reporter transcription factor activity; actives raise or lower the signal
# Sequence of Myc proto-oncogene protein (Homo sapiens) (P01106 whole entry, looked up): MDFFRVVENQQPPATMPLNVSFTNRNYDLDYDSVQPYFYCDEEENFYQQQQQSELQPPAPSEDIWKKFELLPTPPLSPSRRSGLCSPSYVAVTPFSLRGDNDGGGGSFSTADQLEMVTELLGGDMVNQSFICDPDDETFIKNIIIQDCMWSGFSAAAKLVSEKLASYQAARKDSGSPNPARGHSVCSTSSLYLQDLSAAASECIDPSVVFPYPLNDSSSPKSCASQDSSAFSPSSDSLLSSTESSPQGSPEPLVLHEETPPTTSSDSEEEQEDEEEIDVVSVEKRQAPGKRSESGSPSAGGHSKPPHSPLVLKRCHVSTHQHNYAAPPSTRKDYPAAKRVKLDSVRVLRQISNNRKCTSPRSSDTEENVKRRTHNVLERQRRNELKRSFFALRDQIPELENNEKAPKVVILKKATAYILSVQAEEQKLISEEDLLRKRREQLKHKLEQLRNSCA
# How it was run: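 Cells of the HepG2 human liver line bear multiple cis-driven reporter transcription units. Reporter mRNA after 24 h exposure is reverse-transcribed, amplified, labelled and resolved by capillary electrophoresis, with gain- or loss-of-signal fitting relative to DMSO.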
# [9] = ATG_NRF2_ARE_CIS: Attagene CIS-FACTORIAL HepG2 Assay for human Nuclear Factor Erythroid 2 Related Factor 2 (NFR2) response to Antioxidant Response Elements (ARE) (AID 2282992); conditions: HepG2 Attagene ARE/NRF2 reporter, transcription factor activity; actives raise or lower the signal
# How it was run: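 Endogenous transcription factor activity in human liver HepG2 cells is tracked via a cis-element-driven reporter within a multiplexed set. mRNA induction is read by RT-PCR and capillary electrophoresis after 24 h, with DMSO as baseline.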
# [10] = ATG_Oct_MLP_CIS: Attagene CIS-FACTORIAL HepG2 Assay for human Octamer-Binding Transcription Factor (Oct) (AID 2282993); conditions: HepG2 Attagene cis-factorial Oct reporter, mRNA; actives raise or lower the signal
# How it was run: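 Cells of the HepG2 line express promoter-controlled reporter sequences whose mRNA levels, after 24 h treatment, are measured by RT-PCR and capillary electrophoresis. Increases and decreases are scored relative to DMSO.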
# [11] = BSK_3C_TissueFactor: BioMAP Diversity Plus: 3C Assay for Tissue Factor Biomarker Activity (AID 2282997); conditions: BioMAP 3C HUVEC, tissue factor biomarker readout; actives raise or lower the signal
# How it was run: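 In this endothelial system, HUVEC are treated for 24 h and Tissue Factor is assessed by ELISA, normalised to DMSO.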
# [12] = BSK_3C_uPAR: BioMAP Diversity Plus: 3C Assay for Urokinase-type plasminogen activator receptor (uPAR) Biomarker Activity (AID 2282998); conditions: BioMAP 3C HUVEC, uPAR biomarker ELISA; actives raise or lower the signal
# How it was run: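 Endothelial primary cells of human umbilical vein origin received test chemical; 24 h later uPAR was assayed by ELISA. Fitting was bidirectional, DMSO as negative control.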
# [13] = BSK_3C_VCAM1: BioMAP Diversity Plus: 3C Assay for Vascular cell adhesion molecule 1 (VCAM1) Biomarker Activity (AID 2282999); conditions: BioMAP 3C HUVEC, VCAM1 ELISA, cytokine-stimulated; actives raise or lower the signal
# How it was run: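 Activity fitted in both directions relative to DMSO, with ELISA measurement of the surface marker on primary HUVEC (3C) at 24 h post-treatment; parallel SRB staining (0.1% SRB, TCA-fixed, 560 nm) flagged overt cytotoxicity.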
# [14] = BSK_4H_Eotaxin3: BioMAP Diversity Plus: 4H Assay for Eotaxin 3 Biomarker Activity (AID 2283000); conditions: primary human endothelial cells (HUVEC); actives raise or lower the signal;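 for outcome: CCL26 protein level quantified by ELISA in parallel with SRB cytotoxicity check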
# How it was run: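 ELISA quantitation of CCL26 (Eotaxin-3) protein from chemically dosed human vascular endothelial cells at 24 h; increases and decreases both scored relative to DMSO-treated baseline.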
# [15] = molecular target: human Peroxisome Proliferator-activated Receptor alpha (PPARa), PPARA (gene 5465) (UniProt Q07869); test: ATG_PPARa_TRANS: Attagene TRANS-FACTORIAL HepG2 Assay for human Peroxisome Proliferator-activated Receptor alpha (PPARa) (AID 2283001; active = hit-call score of the fitted dose curve at least 0.9, where 1 is the maximum;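 for AC50: potency for gain of reporter signal over DMSO so agonist or activator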)
# Sequence of human Peroxisome Proliferator-activated Receptor alpha (PPARa), PPARA (gene 5465) (Q07869 whole entry, looked up, the tested form may be a part): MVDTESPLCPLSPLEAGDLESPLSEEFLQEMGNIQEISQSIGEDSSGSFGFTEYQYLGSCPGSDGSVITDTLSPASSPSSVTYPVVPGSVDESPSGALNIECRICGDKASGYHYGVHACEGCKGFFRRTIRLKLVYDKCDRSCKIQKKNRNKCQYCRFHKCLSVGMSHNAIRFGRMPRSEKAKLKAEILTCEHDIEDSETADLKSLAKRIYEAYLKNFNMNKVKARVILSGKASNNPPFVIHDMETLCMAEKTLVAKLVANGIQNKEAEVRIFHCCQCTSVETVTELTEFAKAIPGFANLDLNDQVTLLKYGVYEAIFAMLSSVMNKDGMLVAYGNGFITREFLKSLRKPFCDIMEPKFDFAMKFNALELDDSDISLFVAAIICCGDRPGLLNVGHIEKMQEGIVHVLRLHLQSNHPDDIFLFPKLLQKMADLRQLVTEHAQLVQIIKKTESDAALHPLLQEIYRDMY
# How it was run: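 Reporter transcripts quantified by RT-PCR plus capillary electrophoresis after 24 h treatment, fitted upward relative to DMSO. Cells: human HepG2 transiently carrying multiple GAL4-UAS reporter units driven by NR-Gal4 chimeras.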
# [16] = molecular target: Bile acid receptor (Homo sapiens) (UniProt Q96RI1); test: ATG_FXR_TRANS: Attagene TRANS-FACTORIAL HepG2 Assay for Farnesoid X Receptor (FXR) (AID 2282979; active = hit-call score of the fitted dose curve at least 0.9, where 1 is the maximum;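 note: hits raise reporter mRNA above DMSO so AC50 marks FXR activation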); conditions: HepG2 Attagene TRANS FXR-GAL4 reporter transcription
# How it was run: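 After 24 h chemical treatment of transfected HepG2 cells, GAL4-UAS reporter transcripts driven by an exogenous FXR-GAL4 fusion were measured by RT-PCR and capillary electrophoresis. Increases over DMSO were fitted.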
# [17] = molecular target: Nuclear receptor subfamily 4 group A member 2 (Homo sapiens) (UniProt P43354); test: ATG_NURR1_TRANS: Attagene TRANS-FACTORIAL HepG2 Assay for human Nuclear Receptor Related Protein 1 (NURR1) (AID 2282985; active = hit-call score of the fitted dose curve at least 0.9, where 1 is the maximum); conditions: HepG2 Attagene TRANS reporter, mRNA readout
# Sequence of Nuclear receptor subfamily 4 group A member 2 (Homo sapiens) (P43354 whole entry, looked up, the tested form may be a part): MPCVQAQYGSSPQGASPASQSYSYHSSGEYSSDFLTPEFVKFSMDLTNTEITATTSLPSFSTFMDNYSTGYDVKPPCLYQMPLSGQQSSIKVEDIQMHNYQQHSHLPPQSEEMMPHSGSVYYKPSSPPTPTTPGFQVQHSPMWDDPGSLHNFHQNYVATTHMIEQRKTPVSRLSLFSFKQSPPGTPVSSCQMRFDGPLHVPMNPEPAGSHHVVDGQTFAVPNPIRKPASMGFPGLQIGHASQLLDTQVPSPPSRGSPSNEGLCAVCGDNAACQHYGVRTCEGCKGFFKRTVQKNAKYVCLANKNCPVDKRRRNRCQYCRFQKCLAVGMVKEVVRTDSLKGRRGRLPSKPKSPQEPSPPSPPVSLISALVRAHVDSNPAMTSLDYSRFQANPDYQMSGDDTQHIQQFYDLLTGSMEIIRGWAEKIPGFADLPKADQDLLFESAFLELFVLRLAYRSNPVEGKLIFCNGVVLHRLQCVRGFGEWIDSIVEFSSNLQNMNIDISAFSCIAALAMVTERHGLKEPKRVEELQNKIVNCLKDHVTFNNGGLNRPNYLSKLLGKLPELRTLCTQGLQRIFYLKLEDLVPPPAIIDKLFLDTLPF
# How it was run: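 Reporter transcript induction, measured by RT-PCR with fluorescent labelling, HpaI digestion and capillary electrophoresis, after 24 hr dosing of human HepG2 cells transiently expressing an exogenous NR-Gal4 fusion with GAL4-UAS-driven reporters; DMSO as baseline.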
# [18] = ATG_NF_kB_CIS: Attagene CIS-FACTORIAL HepG2 Assay for human Nuclear Factor Kappa B (NF-kB) (AID 2282991); conditions: HepG2 Attagene cis-factorial NF-kB reporter mRNA; actives raise or lower the signal
# How it was run: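 Multiplexed cis-reporter assay in transiently transfected HepG2. 24 h treatment; RNA isolated, RT-PCR, labelled fragments resolved by CE. DMSO baseline.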
# [19] = molecular target: Cellular tumor antigen p53 (Homo sapiens) (UniProt P04637); test: ATG_p53_CIS: Attagene CIS-FACTORIAL HepG2 Assay for human p53 Transcription Factor (AID 2282994); conditions: HepG2 p53 cis-element reporter, Attagene mRNA; actives raise or lower the signal
# Sequence of Cellular tumor antigen p53 (Homo sapiens) (P04637 whole entry, looked up, the tested form may be a part): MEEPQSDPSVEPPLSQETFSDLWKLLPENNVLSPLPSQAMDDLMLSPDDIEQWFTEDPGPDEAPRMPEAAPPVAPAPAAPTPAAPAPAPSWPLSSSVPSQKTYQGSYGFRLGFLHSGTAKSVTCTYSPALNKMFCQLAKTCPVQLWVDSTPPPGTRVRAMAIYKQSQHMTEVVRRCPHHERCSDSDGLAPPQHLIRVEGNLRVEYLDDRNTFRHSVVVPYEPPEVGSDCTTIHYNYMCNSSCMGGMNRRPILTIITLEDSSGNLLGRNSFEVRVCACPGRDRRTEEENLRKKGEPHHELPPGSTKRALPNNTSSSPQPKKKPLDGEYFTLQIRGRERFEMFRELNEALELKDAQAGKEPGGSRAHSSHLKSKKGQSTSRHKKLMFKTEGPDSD
# How it was run: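 Steps: transfect HepG2 with multiplexed cis reporter constructs; dose chemicals 24 h; extract RNA, reverse-transcribe, PCR-amplify reporter sequences; FAM-label, HpaI-digest, resolve fragments by CE. Activity fitted both directions relative to DMSO.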
# [20] = molecular target: Glucocorticoid receptor (Homo sapiens) (UniProt P04150); test: ATG_GR_TRANS: Attagene TRANS-FACTORIAL HepG2 Assay for human Glucocorticoid Receptor (GR) (AID 2282978; active = hit-call score of the fitted dose curve at least 0.9, where 1 is the maximum;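 note: activators score as hits since higher reporter transcript over DMSO is fitted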); conditions: HepG2 Attagene TRANS GR reporter, mRNA transcription
# Sequence of Glucocorticoid receptor (Homo sapiens) (P04150 whole entry, looked up): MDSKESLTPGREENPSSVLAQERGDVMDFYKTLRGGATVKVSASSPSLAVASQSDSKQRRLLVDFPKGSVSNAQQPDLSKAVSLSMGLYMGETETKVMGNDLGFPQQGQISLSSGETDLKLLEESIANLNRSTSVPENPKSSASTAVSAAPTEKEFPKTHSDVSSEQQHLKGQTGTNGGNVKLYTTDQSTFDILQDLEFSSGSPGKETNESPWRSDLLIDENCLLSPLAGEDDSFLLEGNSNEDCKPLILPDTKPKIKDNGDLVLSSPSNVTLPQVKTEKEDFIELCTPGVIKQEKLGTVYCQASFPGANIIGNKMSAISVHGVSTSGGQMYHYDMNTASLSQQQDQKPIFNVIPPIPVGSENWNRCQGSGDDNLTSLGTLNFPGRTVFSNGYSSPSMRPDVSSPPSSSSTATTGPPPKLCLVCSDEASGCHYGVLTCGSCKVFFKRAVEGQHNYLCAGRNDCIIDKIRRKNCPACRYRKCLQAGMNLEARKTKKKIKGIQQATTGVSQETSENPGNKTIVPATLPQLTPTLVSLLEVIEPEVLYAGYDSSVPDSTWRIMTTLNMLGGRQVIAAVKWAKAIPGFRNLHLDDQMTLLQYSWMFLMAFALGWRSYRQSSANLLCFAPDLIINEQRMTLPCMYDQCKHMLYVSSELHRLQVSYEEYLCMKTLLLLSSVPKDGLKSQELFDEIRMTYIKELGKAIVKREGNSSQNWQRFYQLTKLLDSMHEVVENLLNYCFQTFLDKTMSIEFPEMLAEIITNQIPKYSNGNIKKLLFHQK
# How it was run: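 Multiplexed TRANS reporter system, HepG2; 24 h exposure; RNA → oligo(dT) RT → reporter-specific PCR → 6-FAM primer extension → HpaI cut → CE fluorescence. Gain-of-signal vs DMSO.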
structure (smiles),measurement,setting,value
CC(=O)OC[C@H]1O[C@@](COC(C)=O)(O[C@H]2O[C@H](COC(C)=O)[C@@H](OC(C)=O)[C@H](OC(C)=O)[C@H]2OC(C)=O)[C@@H](OC(C)=O)[C@@H]1OC(C)=O,outcome,[1],inactive
same,outcome,[2],inactive
same,outcome,[3],inactive
same,outcome,[4],inactive
same,outcome,[5],inactive
same,outcome,[6],inactive
same,outcome,[7],inactive
same,outcome,[8],inactive
same,outcome,[9],inactive
same,outcome,[10],inactive
same,outcome,[11],inactive
same,outcome,[12],inactive
same,outcome,[13],inactive
same,outcome,[14],inactive
same,outcome,[15],inactive
O=C1CCCCCN1,outcome,[16],inactive
same,outcome,[1],inactive
same,outcome,[3],inactive
same,outcome,[17],inactive
same,outcome,[5],inactive
same,outcome,[6],inactive
same,outcome,[7],inactive
same,outcome,[8],inactive
same,outcome,[18],inactive
same,outcome,[9],inactive
same,outcome,[10],inactive
same,outcome,[19],inactive
same,outcome,[11],inactive
same,outcome,[12],inactive
same,outcome,[14],inactive
same,AC50,[15],3.37 µM (active)
CCOCCO,outcome,[20],inactive
same,outcome,[3],inactive
same,outcome,[5],inactive
same,outcome,[6],inactive
same,outcome,[7],inactive
same,outcome,[8],inactive
same,outcome,[18],inactive
same,outcome,[9],inactive
same,outcome,[10],inactive
same,outcome,[11],inactive
same,outcome,[12],inactive
same,outcome,[13],inactive
O=C(O)c1cc(N=Nc2ccc(S(=O)(=O)Nc3ccccn3)cc2)ccc1O,outcome,[20],inactive
same,outcome,[2],inactive
same,outcome,[4],inactive
same,outcome,[5],inactive
same,outcome,[6],inactive
same,outcome,[7],inactive
same,outcome,[8],inactive
same,outcome,[18],inactive
same,outcome,[9],inactive
same,outcome,[10],inactive
same,outcome,[19],inactive
same,outcome,[11],inactive
same,outcome,[12],inactive
same,outcome,[13],inactive
same,outcome,[14],inactive
CC1=CC(=O)CC(C)(C)C1,outcome,[20],inactive
same,outcome,[3],inactive
same,outcome,[5],inactive
same,outcome,[6],inactive
same,outcome,[7],inactive
same,outcome,[8],inactive
same,outcome,[9],inactive
same,outcome,[10],inactive
same,outcome,[11],inactive
same,outcome,[12],inactive
same,outcome,[14],inactive
C=CC(=C)CCC=C(C)C,outcome,[1],inactive
same,outcome,[2],inactive
same,outcome,[3],inactive
same,outcome,[4],inactive
same,outcome,[17],inactive
same,outcome,[5],inactive
same,outcome,[6],inactive
same,outcome,[7],inactive
same,outcome,[8],inactive
same,outcome,[18],inactive
same,outcome,[9],inactive
same,outcome,[10],inactive
same,outcome,[19],inactive
same,outcome,[11],inactive
same,outcome,[12],inactive
same,outcome,[13],inactive
same,outcome,[14],inactive
CCC(C)(C)C(=O)O[C@H]1C[C@@H](C)C=C2C=C[C@H](C)[C@H](CC[C@@H]3C[C@@H](O)CC(=O)O3)[C@H]21,outcome,[20],inactive
same,outcome,[5],inactive
same,outcome,[6],inactive
same,outcome,[7],inactive
same,outcome,[8],inactive
same,outcome,[9],inactive
same,outcome,[10],inactive
same,outcome,[19],inactive
same,AC50,[11],20 µM (active)
same,AC50,[12],16.9 µM (active)
same,AC50,[14],34.5 µM (active)
same,outcome,[15],inactive
CCCC(=O)OCC,outcome,[20],inactive
same,outcome,[2],inactive
same,outcome,[17],inactive
same,outcome,[5],inactive
same,outcome,[6],inactive
same,outcome,[7],inactive
same,outcome,[8],inactive
same,outcome,[9],inactive
same,outcome,[10],inactive
same,outcome,[11],inactive
same,outcome,[12],inactive
same,outcome,[13],inactive
